AmpC no deterg: qHTS Inhibitors of AmpC Beta-Lactamase (assay without detergent); AmpC nitrocefin hydrolysis, absorbance 480 nm, 0.0001% Triton; Potency, µM (doses to about 57.1 µM), actives largely listed as inhibitors; actives 0.52% (n = 330,000); P00811; further: nearly all actives have a fitted effect of over 20% in size
Target sequence (P00811 whole entry, looked up): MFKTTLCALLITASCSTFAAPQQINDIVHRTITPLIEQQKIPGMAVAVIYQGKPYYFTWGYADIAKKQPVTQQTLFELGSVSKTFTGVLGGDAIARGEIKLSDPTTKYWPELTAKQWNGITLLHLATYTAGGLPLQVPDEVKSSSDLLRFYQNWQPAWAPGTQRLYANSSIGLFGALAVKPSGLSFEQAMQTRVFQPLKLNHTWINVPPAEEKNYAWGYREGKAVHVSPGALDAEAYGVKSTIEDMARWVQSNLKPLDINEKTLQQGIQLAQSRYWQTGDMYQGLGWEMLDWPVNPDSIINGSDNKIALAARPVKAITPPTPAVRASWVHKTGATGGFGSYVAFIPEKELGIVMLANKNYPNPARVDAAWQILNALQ
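AmpC (5.3 nM in the dispensed reagent) in 20 mM phosphate pH 7.0 with 0.01% (detergent screen) or 0.0001% Triton X-100 was preincubated with compounds for 15 min at room temperature. Nitrocefin was then added from an 800 uM solution, and hydrolysis was followed at 480 nm.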
Pf growth 48h: Primary qHTS for delayed death inhibitors of the malarial parasite plastid, 48 hour incubation. P. falciparum luciferase growth in erythrocytes, 48 h. Potency, µM (series often up to 28.7 µM), actives largely listed as inhibitors. actives 5.9% (n = 310,000). AID 504832, 2011
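Firefly luciferase activity from engineered P. falciparum reports growth; inhibitors lower the luminescent signal. Cultures contained 2% hematocrit erythrocytes at 0.1% final parasitemia.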
Pf growth 96h: Primary qHTS for delayed death inhibitors of the malarial parasite plastid, 96 hour incubation | P. falciparum luciferase reporter growth, 96 h | Potency, µM (doses to about 28.7 µM), actives largely listed as inhibitors | actives 6.9% (n = 320,000) | AID 504834, 2011
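96 h incubation, 37 C, 5% CO2, of luciferase-reporter P. falciparum-infected RBCs (2% hematocrit, 0.05% parasitemia final) with test compounds; endpoint luminescence.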
Sm TGR inh: qHTS Assay for the Inhibitors of Schistosoma Mansoni Peroxiredoxins. Schistosoma mansoni thioredoxin glutathione reductase (TGR), Q962Y6. purified TGR, DTNB reduction, TNB absorbance 405 nm. Potency, µM (doses to about 114 µM), actives largely listed as inhibitors. actives 3% (n = 360,000). AID 485364, 2010; further: nearly all actives have a fitted effect of over 60% in size
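First, TGR (20 nM dispensed) and NADPH were mixed with compound. Second, a 15 min room-temperature incubation followed. Third, further NADPH and then DTNB were added to start the reaction. Finally, TNB absorbance was monitored kinetically.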
AmpC detergent: qHTS Inhibitors of AmpC Beta-Lactamase (assay with detergent) | P00811 | actives 0.041% (n = 370,000) | Potency, µM (top dose mostly 114 µM), actives largely listed as inhibitors | AmpC hydrolysis of nitrocefin, absorbance 480 nm, 0.01% Triton; further: nearly all actives have a fitted effect of over 25% in size
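20 mM phosphate pH 7.0 + 0.01% (detergent screen) or 0.0001% Triton X-100; 5.3 nM AmpC reagent; cpd preinc 15 min RT; nitrocefin (800 uM stock) to start; A480 q20 s × 4 min; Activity was normalised to no-enzyme and no-compound control wells.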
SARS PLP yeast: qHTS of Yeast-based Assay for SARS-CoV PLP; Potency, µM (doses to about 32.9 µM), usual class: activators; actives 0.19% (n = 330,000); AID 485353, 2010; S. cerevisiae expressing SARS-CoV PLpro, growth rescue; calls by dose curve; further: nearly all actives have a fitted effect of over 55% in size
Each line names hits and unclear results; the compound was inactive in the other large screens; ! = not active in a repeat. Sampled rows, rich in hits. Any-hit rate of the full collection: about 12%. Unless noted, the call rests on the fitted dose curve; in most records, active means well fitted curve in the direction sought with a large enough effect; inconclusive means small, poorly fitted or top-dose-only effect, or another doubt; inactive means no such curve, though single readings can be large; an effect the other way counts as inactive or inconclusive.

COc1ccccc1N1C(=O)NC(=O)/C(=C/c2ccc3c4c(cccc24)CC3)C1=O	Sm TGR inh 32µM
COC(=O)C1=NN(c2ccccc2OC)C2C(=O)N(c3ccccc3OC)C(=O)C12 (stereo not given)	none
O=C(CCN1C(=O)C2CC=C(Cl)CC2C1=O)NCc1ccccc1 (stereo not given)	none
COc1cccc(/C=N/NC(=O)c2[nH]c(C)c(C(=O)N/N=C/c3cccc(OC)c3O)c2C)c1O	Pf growth 48h 9.3µM, AmpC detergent inconclusive, SARS PLP yeast inconclusive (no result: Pf growth 96h)
CCOCCCNS(=O)(=O)c1ccc(NC(=O)N2c3ccccc3Sc3ccccc32)cc1	Pf growth 48h inconclusive, Pf growth 96h 12µM
Cc1ccc(NC(=O)c2ccc(NCCCN3CCC(C)CC3)c([N+](=O)[O-])c2)c(C)c1	Pf growth 48h 3.3µM, Pf growth 96h inconclusive
COc1ccccc1OCC(O)Cn1c(=N)n(CCN2CCCCC2)c2ccccc21 (stereo not given)	Pf growth 48h 3.29µM, AmpC detergent inconclusive
O=C(Nc1nc(-c2ccccn2)cs1)c1ccc([N+](=O)[O-])o1	Pf growth 48h 2.94µM, Pf growth 96h 2.33µM, Sm TGR inh 10µM
CCN1C(=O)/C(=C/c2ccc(N3CCCC3)cc2)NC1=S	AmpC no deterg 28µM, Pf growth 96h 8.3µM
COc1ccc(C(CC(=O)N2CCOCC2)c2c(OC)cc(OC)c3ccc(=O)oc23)cc1 (stereo not given)	Pf growth 48h inconclusive, Pf growth 96h inconclusive
O=C(Nc1ccc(C(=O)OCc2cc(=O)n3ccsc3n2)cc1)c1cccc(F)c1	none (no result: AmpC no deterg, Pf growth 48h, Pf growth 96h, SARS PLP yeast)
Cc1ccc2nc3c(cc(C(=O)NCc4ccco4)c(=N)n3Cc3ccco3)c(=O)n2c1	Pf growth 48h 1.65µM
CCOc1ccccc1CNCCCSc1nnnn1C	none (no result: AmpC no deterg, Pf growth 48h, Pf growth 96h, SARS PLP yeast)
CC(C)(Oc1ccc(Br)cc1)C(=O)Nc1cc(-c2nc3ccccc3[nH]2)ccc1Cl	none (no result: AmpC no deterg, Pf growth 48h, Pf growth 96h, SARS PLP yeast)
CCCc1cc(=O)[nH]c2nnc(SCCC(C)C)n12	none (no result: AmpC no deterg, Pf growth 48h, Pf growth 96h, SARS PLP yeast)
N#CCCN1CCCc2cc(N=Nc3ccc(C(F)(F)F)cc3)ccc21	AmpC detergent inconclusive
Cc1ccc(N2C(=O)CCSC23C(=O)N(Cc2ccccc2)c2ccccc23)cc1 (stereo not given)	none (no result: AmpC no deterg, Pf growth 48h, Pf growth 96h, SARS PLP yeast)
Cc1noc(C)c1S(=O)(=O)N1CCC(C(=O)N2CCN(C3CCCC3)CC2)CC1	Sm TGR inh 32µM
COc1ccccc1CNC(=O)c1cccc(-c2ccc(C)c3ccccc23)n1	Pf growth 48h inconclusive, Pf growth 96h 14.7µM
COc1cc(C(=O)NCCCc2nc3ccccc3n2CC(C)C)cc(OC)c1OC	none (no result: AmpC no deterg, Pf growth 48h, Pf growth 96h, SARS PLP yeast)
Cc1ccc(C)c(Cn2c(=O)c3c(nc4n3CCN4c3ccccc3)n(C)c2=O)c1	none (no result: AmpC no deterg, Pf growth 48h, Pf growth 96h, SARS PLP yeast)
C[C@H]1C[C@@H]2[C@@H]([C@@H](O)C[C@@]3(C)[C@H]2CC[C@]3(O)C(=O)CO)[C@@]2(C)C=CC(=O)C=C12	Pf growth 96h inconclusive (no result: AmpC no deterg, Sm TGR inh, AmpC detergent, SARS PLP yeast)
COCCN(CCOC)Cc1c(O)ccc2c1O/C(=C\c1ccco1)C2=O	Sm TGR inh 3.5µM (no result: Pf growth 48h)
CCN(CCCNC(=O)c1cc2c(=O)[nH]c3ccccc3c2s1)c1ccccc1	none (no result: AmpC no deterg, Pf growth 48h, Pf growth 96h, SARS PLP yeast)
Cc1cc(C)cc(NC(=O)c2cc(C)n(Cc3cccs3)c2C)c1	Sm TGR inh 39.8µM
CC(=O)Nc1ccc(OCC(O)Cn2c(C(C)C)nc3ccccc32)cc1 (stereo not given)	Pf growth 96h 2.3µM (no result: Sm TGR inh)
COc1ccc(N2CC(C)Cn3c2nc2c3c(=O)n(Cc3ccc(C)cc3)c(=O)n2C)c(OC)c1 (stereo not given)	Pf growth 48h 4.65µM, Pf growth 96h inconclusive
O=C(CSc1ncn[nH]1)NCc1ccccc1Cl	none
CCN(c1cccc(C)c1)S(=O)(=O)c1nnc(NC(=O)c2cccs2)s1	none (no result: AmpC no deterg, Pf growth 48h, Pf growth 96h, SARS PLP yeast)
CCc1ccc(C(=O)Cc2cc3cccc(OC)c3oc2=O)cc1	none
CCCCOc1ccc(S(=O)(=O)NCc2csc(C)n2)cc1	Pf growth 96h 10µM
CCSC1(SCC)N=C(N)C2(C#N)C(c3ccccc3)NC3=C(CCC3)C12C#N (stereo not given)	Sm TGR inh inconclusive, AmpC detergent inconclusive (no result: Pf growth 96h)
O=C(Nc1cc(F)cc(F)c1)c1ccc(NCCCN2CCCCCC2)c([N+](=O)[O-])c1	Pf growth 48h inconclusive, Pf growth 96h inconclusive
Cc1ccc(C(=O)Nc2ccc(N3CCN(C(=O)c4ccco4)CC3)cc2)cc1	Pf growth 48h inconclusive
COc1ccc(C(CCN2CCN(c3ccccc3)CC2)c2c(O)cc(OC)cc2OC)cc1 (stereo not given)	Pf growth 48h 1.04µM, Pf growth 96h 0.465µM
O=[N+]([O-])c1ccc(C2CCCC/C2=N/OCc2ccc(F)cc2)c([N+](=O)[O-])c1 (stereo not given)	Pf growth 48h 12µM, Pf growth 96h inconclusive, AmpC detergent inconclusive
COc1ccc(OC)c(/C=N\NC(=O)c2ccc(-c3ccccc3)cc2)c1	Pf growth 96h inconclusive
Cc1c2cnn(CC(=O)Nc3c(F)c(F)cc(F)c3F)c(=O)c2c(C)n1Cc1ccccc1F	Pf growth 96h 9.28µM
CS(=O)(=O)N(CC(=O)N1CCN(c2ccccc2F)CC1)C1CCCCC1	AmpC detergent inconclusive
Cc1ccc(C)c(/C(O)=C2/C(=O)C(=O)N(CCN3CCOCC3)C2c2ccco2)c1 (stereo not given)	Pf growth 48h inconclusive, Pf growth 96h inconclusive, Sm TGR inh 20µM
COc1ccc(CNc2ncnc3cc(OC)c(OC)cc23)cc1OC	Pf growth 48h inconclusive, Pf growth 96h inconclusive
O=C(c1cnn2c(C(F)F)cc(-c3ccccc3)nc12)N1CCN2CCCC2C1 (stereo not given)	Pf growth 48h inconclusive, Sm TGR inh inconclusive, AmpC detergent inconclusive (no result: Pf growth 96h)
Cc1onc(C(=O)NC2CCCCC2)c1[N+](=O)[O-]	Pf growth 96h inconclusive
CC1CCc2c(sc(NC(=O)c3ccco3)c2C(=O)O)C1 (stereo not given)	none
N#CCCn1nc(-c2ccccc2)cc1Nc1ccccc1NC(=O)c1cccs1	Pf growth 48h 5.22µM
COc1cc([N+](=O)[O-])cc(/C=N/NC(=O)CSc2nnc(-c3ccccc3)n2C)c1O	none
Cc1ccc(CNC(=O)c2cc3c(=O)n4ccccc4nc3n(Cc3ccco3)c2=N)cc1	Pf growth 48h inconclusive, AmpC detergent inconclusive (no result: Pf growth 96h)
CCOC(=O)c1ccc(NC(=O)Nc2ccc(F)cc2)cc1	AmpC no deterg inconclusive, Pf growth 96h 13µM, SARS PLP yeast inconclusive (no result: Pf growth 48h)
CCOC(=O)CN(C(=O)COc1nc(-c2ccccc2)cc(C)c1C#N)c1ccccc1C	Pf growth 48h 13.1µM, Pf growth 96h inconclusive
O=C(Nc1ccc(S(=O)(=O)Nc2nccs2)cc1)c1ccc(S(=O)(=O)N2CCOCC2)cc1	Pf growth 48h inconclusive, Pf growth 96h inconclusive
CCCCCCCNC(=O)C1(CC2CC(c3ccc(Cl)cc3)=NO2)CCNCC1 (stereo not given)	Pf growth 96h 6.57µM, Sm TGR inh 39.8µM
CCOC(=O)c1ccc(NC(=S)NCCc2ccccc2)cc1	Pf growth 48h inconclusive, Pf growth 96h 13µM

Screening data from PubChem BioAssay.
